EPAC1 agonist = qHTS for Agonist of cAMP-regulated guanine nucleotide exchange factor 3 (EPAC1): primary screen | Rap guanine nucleotide exchange factor 3 (Homo sapiens), O95398 | Potency, µM (doses to about 154 µM), without a hit: at the top dose activation, hits mostly activators | EPAC1 agonist qHTS, biochemical assay; response scale: 100% = response to 6.5 mM cAMP | 360,000 tested, 0.073% active; further: potency means the concentration at half of the fitted maximal effect; nearly all actives have a fitted effect of over 60% in size
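Nucleotide exchange by EPAC1 (100 nM) on Rap1B–BODIPY-GDP (250 nM) in the presence of 50 uM GDP is tracked fluorescently at 480/540 nm over 30 min. Signals are normalized to a 6.5 mM cAMP control.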
EPAC1 antag = qHTS for Antagonist of cAMP-regulated guanine nucleotide exchange factor 3 (EPAC1): primary screen; EPAC1 GEF assay, Rap1b-BODIPY-GDP exchange fluorescence; 360,000 tested, 0.14% active; Potency, µM (titrated, usually from 115 µM), inactives show at the highest dose activity change, negative = inhibition, actives largely listed as inhibitors; Rap guanine nucleotide exchange factor 3 (Homo sapiens), O95398;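 further: potency means the concentration at half of the fitted maximal effect; plate controls were vehicle for no effect and positive control for full effect; nearly all actives have a fitted effect of over 50% in size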
TRPML1 inh = qHTS for Inhibitors of the Human Mucolipin Transient Receptor Potential 1 (TRPML1) | activity change, negative = inhibition, % (no concentration beside the values) | 390,000 tested, 0.02% active | TRPML1-inducible cells, Ca2+ dye fluorescence, FDSS; active compounds read low; inhibition of EC80 agonist-evoked calcium signal; in the data active means activity change below about -50%; inconclusive means between about -30% and that limit;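 further: stimulus is agonist 54-4 at its EC80 concentration; on the % scale 0 is the no-effect control and ±100 the full control effect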
Target sequence (Q9GZU1 whole entry, looked up): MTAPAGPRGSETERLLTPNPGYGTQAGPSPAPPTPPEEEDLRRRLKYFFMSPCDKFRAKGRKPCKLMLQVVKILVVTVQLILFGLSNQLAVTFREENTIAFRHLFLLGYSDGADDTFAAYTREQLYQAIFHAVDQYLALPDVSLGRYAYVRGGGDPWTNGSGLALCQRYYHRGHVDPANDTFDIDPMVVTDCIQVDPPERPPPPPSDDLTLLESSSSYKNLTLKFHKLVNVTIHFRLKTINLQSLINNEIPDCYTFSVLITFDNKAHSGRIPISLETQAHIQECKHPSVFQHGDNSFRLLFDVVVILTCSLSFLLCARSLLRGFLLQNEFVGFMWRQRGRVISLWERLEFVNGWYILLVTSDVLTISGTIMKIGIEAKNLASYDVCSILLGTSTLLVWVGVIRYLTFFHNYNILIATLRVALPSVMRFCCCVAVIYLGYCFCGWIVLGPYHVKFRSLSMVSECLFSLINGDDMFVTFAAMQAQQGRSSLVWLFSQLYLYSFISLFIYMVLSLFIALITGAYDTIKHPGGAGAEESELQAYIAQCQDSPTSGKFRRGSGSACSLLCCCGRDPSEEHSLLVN
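Calcium fluorescence in TRPML1-DL cells induced overnight with Tet: a 110 s read after compound pin addition, then a 110 s antagonist read after challenge with 54-4 at 4 uM final (EC80).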
EPAC2 antagonist = qHTS for Antagonist of cAMP-regulated guanine nucleotide exchange factor 2 (EPAC2): primary screen; Rap guanine nucleotide exchange factor 4 (Homo sapiens), Q8WZA2; EPAC2 GEF exchange of Rap1B-BODIPY-GDP, fluorescence; Potency, µM (series often up to 114 µM), for inactives: at the top dose activity, negative = inhibition, hits mostly inhibitors; 360,000 tested, 0.18% active; AID 720708, 2013; further: potency means the concentration at half of the fitted maximal effect; on the % scale 0 is the no-effect control and ±100 the full control effect; nearly all actives have a fitted effect of over 45% in size
TRPML1 agonist = qHTS for Agonists of the Human Mucolipin Transient Receptor Potential 1 (TRPML1) | Mucolipin-1 (Homo sapiens), Q9GZU1 | 410,000 tested, 0.12% active | AID 624414, 2012 | activation, % (no concentration beside the values) | TRPML1-expressing cells, Ca2+ dye fluorescence, FDSS; in the data active means activation above about 50%; inconclusive means mostly about 30% to 49%; further: 0% is about no effect
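Tetracycline-induced TRPML1-DL cells are seeded and incubated overnight before loading with a no-wash Ca2+ dye and quencher. Agonist activity is taken from the 110 s fluorescence read following compound pin-transfer on an FDSS, before EC80 54-4 challenge.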
EPAC2 agonist = qHTS for Agonist of cAMP-regulated guanine nucleotide exchange factor 4 (EPAC2): primary screen; Rap guanine nucleotide exchange factor 4 (Homo sapiens), Q8WZA2; EPAC2 activation, biochemical qHTS; response scale: 100% = 6.5 mM cAMP response; Potency, µM (titrated, usually from 154 µM), for the others: at the top dose activation, usual class: activators; 360,000 tested, 0.079% active; further: potency means the concentration at half of the fitted maximal effect; nearly all actives have a fitted effect of over 50% in size
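Guanine nucleotide exchange by EPAC2 is measured as reduced fluorescence of BODIPY-GDP once it is released from 250 nM Rap1B. Plates are read kinetically for 30 min at room temperature; results are scaled to 6.5 mM cAMP.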
Starred values were filed as active, the others as inactive. Compounds with a hit are over-represented: about 0.4% of the library has one in this group of screens. Unless noted, the call rests on the fitted dose curve; in most records, active means well fitted curve in the direction sought with a large enough effect; inconclusive means small, poorly fitted or top-dose-only effect, or another doubt; inactive means no such curve, though single readings can be large; an effect the other way counts as inactive or inconclusive.

`CC(C)(C)c1cc(=O)n(-c2ccccc2)[nH]1` gave EPAC1 agonist -3%, EPAC1 antag 50µM*, TRPML1 inh 13, EPAC2 antagonist 20%, TRPML1 agonist 2 and EPAC2 agonist 5%.
Screening Cc1ccc(C(=O)N2CCN(c3ccccc3)CC2)cc1S(=O)(=O)N1CCOCC1 returned EPAC1 agonist -8%, EPAC1 antag 56µM*, TRPML1 inh -15, EPAC2 antagonist -6%, TRPML1 agonist 0 and EPAC2 agonist 2%.
Screening CCN1/C(=C/c2ccc3cc(C)cc(C)c3[n+]2CC)Sc2cc(C)ccc21 returned EPAC1 agonist -9%, EPAC1 antag -27%, TRPML1 inh -24, EPAC2 antagonist -1%, TRPML1 agonist 24 and EPAC2 agonist 0%.
For Cc1cccc(C(=O)Nc2nnc(SCC(=O)NC3CC3)s2)c1 the results were EPAC1 agonist 11%, EPAC1 antag 23%, TRPML1 inh -52*, EPAC2 antagonist -3%, TRPML1 agonist 0 and EPAC2 agonist 4%.
`O=C(O)c1cccc(CN2C(=O)c3ccccc3C2=O)c1` gave EPAC1 agonist -1%, EPAC1 antag -21%, TRPML1 inh -7, EPAC2 antagonist 3%, TRPML1 agonist 0 and EPAC2 agonist 15%.
Screening C(=C\c1c[nH]c2ccccc12)/c1ccnc2ccccc12 returned TRPML1 agonist 1.
For COc1ccccc1N(C)S(=O)(=O)c1ccc(C(=O)NCc2ccc3c(c2)OCO3)cc1 the results were EPAC1 agonist -3%, EPAC1 antag 21%, TRPML1 inh -11, EPAC2 antagonist -2%, TRPML1 agonist 2 and EPAC2 agonist 4%.
For COc1cc2nc(N3CCCCC3)nc(NC3CCN(Cc4ccccc4)CC3)c2cc1OC the results were TRPML1 agonist 0.
COc1ccc(NC(=O)C2CCC(C(C)(C)C)CC2)cc1S(=O)(=O)N1CCCCC1 (configuration not stated) was read as EPAC1 agonist -25%, EPAC1 antag -27%, TRPML1 inh -1, EPAC2 antagonist -3%, TRPML1 agonist 84* and EPAC2 agonist -13%.
O=C(O)c1ccccc1C1=Nc2ccc(O)cc2Oc2cc(O)ccc21 was read as EPAC1 agonist 100µM*, EPAC1 antag 66%, TRPML1 inh -4, EPAC2 antagonist 88%, TRPML1 agonist 6 and EPAC2 agonist inconclusive.
Screening CN1CCc2c(sc(NC(=O)CSc3ccccc3)c2-c2nc3ccccc3s2)C1 returned TRPML1 inh -12 and TRPML1 agonist 59*.
O=C(Oc1ccc(-c2nnco2)cc1)N1CCOCC1 was read as EPAC1 agonist -2%, EPAC1 antag 7%, TRPML1 inh -9, EPAC2 antagonist 8%, TRPML1 agonist 2 and EPAC2 agonist -3%.
Screening CN1/C(=C/C=C(/C#N)C(N)=O)C(C)(C)c2ccccc21 returned EPAC1 agonist 2%, EPAC1 antag 8%, TRPML1 inh 15, EPAC2 antagonist 13%, TRPML1 agonist 5 and EPAC2 agonist 10%.
`CC(C)(C)OC(=O)N1CCC(c2c(C(=O)N3CCC(c4ccccc4)C3)cnn2-c2cccc(Cl)c2)CC1` (configuration not stated) gave TRPML1 inh -10 and TRPML1 agonist 57*.
For CCOC(=O)c1[nH]c(C)c(C(=O)NC(C)(C)C)c1C the results were EPAC1 agonist 0%, EPAC1 antag -13%, TRPML1 inh -19, EPAC2 antagonist 12%, TRPML1 agonist -1 and EPAC2 agonist 6.3µM*.
`CCSc1ccc2c(c1)N(CCCN1CCN(C)CC1)c1ccccc1S2` gave EPAC1 agonist -7%, EPAC1 antag -17%, TRPML1 inh 67, EPAC2 antagonist -10%, TRPML1 agonist 9 and EPAC2 agonist 6%.
`COC(=O)c1ccc(NC(=O)c2ccccc2OCC(=O)Nc2ccc(Br)cc2)cc1` gave TRPML1 agonist 0.
`O=C(Cc1ccccc1Cl)NO` gave TRPML1 agonist 0.
CCN(CC)C(=O)N1CCN(/[N+]([O-])=N/Oc2ccc([N+](=O)[O-])cc2[N+](=O)[O-])CC1 was read as TRPML1 inh 22 and TRPML1 agonist 2.
`O=c1ccc(-c2ccccc2)nn1Cc1ccccc1F` gave EPAC1 agonist 5%, EPAC1 antag -3%, TRPML1 inh 6, EPAC2 antagonist inconclusive, TRPML1 agonist 1 and EPAC2 agonist 1%.
Screening C=C[C@@H]1c2cc(C)ccc2N(S(=O)(=O)c2ccc(C)cc2)[C@H](c2ccc(C(=O)OC)cc2)C1(C#N)C#N returned TRPML1 agonist -1.
COc1cc(OC)c(/C=C/c2c3ccccc3cc[n+]2C)c(OC)c1 was read as TRPML1 agonist 0.
For CCc1nnc(NS(=O)(=O)c2ccc(NCc3cc(Cl)cc(Cl)c3O)cc2)s1 the results were EPAC1 agonist -26%, EPAC1 antag -22%, TRPML1 inh 9, EPAC2 antagonist 18µM*, TRPML1 agonist -1 and EPAC2 agonist 2%.
`CC(C)(C)n1ncc2c(=O)n(Cc3ccccc3C#N)cnc21` gave TRPML1 inh -29 and TRPML1 agonist 1.
Screening CCCCN1C(=O)C(CC(=O)NCc2cccs2)CC(C(=O)N(C)C)=C1C (configuration not stated) returned EPAC1 agonist -7%, EPAC1 antag 2%, TRPML1 inh -53*, EPAC2 antagonist 2%, TRPML1 agonist 0 and EPAC2 agonist 0%.
Oc1ccc(NCc2cccc(OCc3ccc(F)cc3)c2)cc1 was read as EPAC1 agonist 14%, EPAC1 antag 45µM*, TRPML1 inh 9, EPAC2 antagonist -29%, TRPML1 agonist 1 and EPAC2 agonist 18%.
Screening Cc1cccc(C(=O)NNC(=S)NC(=O)c2ccccc2)c1 returned EPAC1 agonist 2%, EPAC1 antag 18%, TRPML1 inh 6, EPAC2 antagonist -4%, TRPML1 agonist 70* and EPAC2 agonist 5%.
COc1ccc(NC(=O)CSc2nc3nc(-c4cccs4)cc(C(F)(F)F)c3c(=O)[nH]2)c(OC)c1 was read as EPAC1 agonist 9%, EPAC1 antag 32µM*, TRPML1 inh -5, EPAC2 antagonist -18%, TRPML1 agonist 0 and EPAC2 agonist -8%.

Bioassay records deposited in PubChem BioAssay by National Center for Advancing Translational Sciences (NCATS).
